Experimental data published in PubChem BioAssay AID1159580 (chemical genetic matrix, 2015).
In all, about 5,500 compounds went through this assay and about 2,000 (36%) were called active. About 18% were inconclusive and are not listed. Cut-off read from the data, not from the text of the source: active = normalized growth mostly below about 0.91 (no sharp cut-off); inconclusive = no clear call, values can overlap the other calls; inactive = mostly above about 0.92. Some of the results follow.

Test: chemical genetic growth profiling, strain panel (AID 1159580);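 note: tested at 20 µM; growth read once vehicle control cultures reached saturation at 30 °C; 1 = growth at the plate median or of vehicle wells; lower values mean less growth of the strain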
Details: growth OD

Measured: normalized growth

CC(=O)O[C@H]1CC[C@@]2(C)C(CC[C@]3(C)C2C(=O)C=C2C4[C@@H](C)[C@H](C)CC[C@]4(C(=O)O)CC[C@]23C)C1(C)C (stereo partly drawn)
active: S. cerevisiae deletion strains, locus YKL009W, strain mrt4, active compounds read low 1.52 [resistant] | S. cerevisiae deletion strains, locus YKL085W, strain MDH1 (second series), active compounds read low 1.08 [resistant] | S. cerevisiae deletion strains, locus YKL085W, strain MDH1, active compounds read low 1.08 [resistant]
inactive: S. cerevisiae deletion strains, locus YAL013W, strain DEP1, active compounds read low 1 | S. cerevisiae deletion strains, locus YBR021W, strain FUR4, active compounds read low 1.03 | S. cerevisiae deletion strains, locus YBR229C, strain ROT2, active compounds read low 1.01 | S. cerevisiae deletion strains, locus YCL029C, strain bik1, active compounds read low 0.989 | S. cerevisiae deletion strains, locus YDL035C, strain GPR1, active compounds read low 0.993 | S. cerevisiae deletion strains, locus YDL074C, strain BRE1, active compounds read low 0.981 | S. cerevisiae deletion strains, locus YDL101C, strain DUN1, active compounds read low 1.01 | S. cerevisiae deletion strains, locus YDL185W, strain tfp1, active compounds read low 0.971 | S. cerevisiae deletion strains, locus YDL192W, strain arf1, active compounds read low 0.992 | S. cerevisiae deletion strains, locus YDR101C, strain arx1, active compounds read low 1.01 | S. cerevisiae deletion strains, locus YDR162C, strain NBP2, active compounds read low 1.03 | S. cerevisiae deletion strains, locus YDR318W, strain mcm21, active compounds read low 0.995 | S. cerevisiae deletion strains, locus YDR388W, active compounds read low 1 | S. cerevisiae deletion strains, locus YDR502C, strain sam2, active compounds read low 0.982 | S. cerevisiae deletion strains, locus YEL061C, strain CIN8, active compounds read low 1.01 | S. cerevisiae deletion strains, locus YER110C, active compounds read low 0.988 | S. cerevisiae deletion strains, locus YER155C, strain BEM2, active compounds read low 1.01 | S. cerevisiae deletion strains, locus YER167W, strain BCK2, active compounds read low 0.991 | S. cerevisiae deletion strains, locus YGL078C, strain dbp3, active compounds read low 1.01 | S. cerevisiae deletion strains, locus YGL086W, strain mad1, active compounds read low 1.04 | S. cerevisiae deletion strains, locus YGL248W, strain PDE1, active compounds read low 1.01 | S. cerevisiae deletion strains, locus YGR078C, strain PAC10, active compounds read low 1.01 | S. cerevisiae deletion strains, locus YGR135W, strain pre9, active compounds read low 1 | S. cerevisiae deletion strains, locus YGR229C, strain SMI1, active compounds read low 0.994 | S. cerevisiae deletion strains, locus YGR252W, strain gcn5, active compounds read low 1 | S. cerevisiae deletion strains, locus YHR030C, strain SLT2, active compounds read low 1.01 | S. cerevisiae deletion strains, locus YHR079C, strain IRE1 (second series), active compounds read low 0.997 | S. cerevisiae deletion strains, locus YHR094C, strain hxt1, active compounds read low 0.989 | S. cerevisiae deletion strains, locus YHR129C, strain ARP1, active compounds read low 1.01 | S. cerevisiae deletion strains, locus YHR200W, strain rpn10, active compounds read low 1.01 | S. cerevisiae deletion strains, locus YIL066C, strain RNR3, active compounds read low 1 | S. cerevisiae deletion strains, locus YIL073C, strain SPO22, active compounds read low 1.03 | S. cerevisiae deletion strains, locus YIL125W, strain kgd1, active compounds read low 0.98 | S. cerevisiae deletion strains, locus YIR030C, strain dcg1, active compounds read low 0.992 | S. cerevisiae deletion strains, locus YJL095W, strain BCK1, active compounds read low 1.02 | S. cerevisiae deletion strains, locus YJL134W, strain LCB3, active compounds read low 1.01 | S. cerevisiae deletion strains, locus YJL168C, strain set2, active compounds read low 0.988 | S. cerevisiae deletion strains, locus YJL187C, strain SWE1 (second series), active compounds read low 1 | S. cerevisiae deletion strains, locus YJR043C, strain POL32, active compounds read low 1.02 | S. cerevisiae deletion strains, locus YKL068W, active compounds read low 1.03 | S. cerevisiae deletion strains, locus YKR001C, strain vps1, active compounds read low 0.978 | S. cerevisiae deletion strains, locus YLR039C, strain RIC1, active compounds read low 0.99 | S. cerevisiae deletion strains, locus YLR058C, strain SHM2, active compounds read low 1 | S. cerevisiae deletion strains, locus YLR102C, strain apc9, active compounds read low 0.99 | S. cerevisiae deletion strains, locus YLR262C, strain YPT6, active compounds read low 1.02 | S. cerevisiae deletion strains, locus YLR268W, strain sec22, active compounds read low 0.979 | S. cerevisiae deletion strains, locus YLR330W, strain CHS5, active compounds read low 1.01 | S. cerevisiae deletion strains, locus YLR342W, strain FKS1 (second series), active compounds read low 0.99 | S. cerevisiae deletion strains, locus YLR371W, strain rom2, active compounds read low 0.984 | S. cerevisiae deletion strains, locus YLR418C, strain cdc73, active compounds read low 0.946 | S. cerevisiae deletion strains, locus YML016C, strain PPZ1, active compounds read low 1.01 | S. cerevisiae deletion strains, locus YML032C, strain rad52, active compounds read low 0.981 | S. cerevisiae deletion strains, locus YML124C, strain tub3, active compounds read low 0.995 | S. cerevisiae deletion strains, locus YMR078C, strain ctf18, active compounds read low 1.01 | S. cerevisiae deletion strains, locus YMR223W, strain ubp8, active compounds read low 0.985 | S. cerevisiae deletion strains, locus YMR307W, strain GAS1, active compounds read low 1.1 | S. cerevisiae deletion strains, locus YNL067W, strain RPL9B, active compounds read low 1.01 | S. cerevisiae deletion strains, locus YNL233W, strain BNI4, active compounds read low 1.02 | S. cerevisiae deletion strains, locus YNL250W, strain rad50, active compounds read low 0.989 | S. cerevisiae deletion strains, locus YNL271C, strain bni1, active compounds read low 0.991 | S. cerevisiae deletion strains, locus YNL298W, strain CLA4, active compounds read low 1.01 | S. cerevisiae deletion strains, locus YNL307C, strain MCK1, active compounds read low 0.987 | S. cerevisiae deletion strains, locus YNR052C, strain pop2, active compounds read low 0.978 | S. cerevisiae deletion strains, locus YOL006C, strain TOP1, active compounds read low 0.978 | S. cerevisiae deletion strains, locus YOL012C, strain htz1 0.848 | S. cerevisiae deletion strains, locus YOL147C, strain pex11, active compounds read low 0.991 | S. cerevisiae deletion strains, locus YOR061W, strain CKA2, active compounds read low 0.99 | S. cerevisiae deletion strains, locus YOR069W, strain VPS5, active compounds read low 1.01 | S. cerevisiae deletion strains, locus YOR136W, strain idh2, active compounds read low 0.987 | S. cerevisiae deletion strains, locus YOR144C, strain elg1, active compounds read low 0.992 | S. cerevisiae deletion strains, locus YOR184W, strain ser1, active compounds read low 0.995 | S. cerevisiae deletion strains, locus YOR316C, strain cot1, active compounds read low 0.995 | S. cerevisiae deletion strains, locus YPL055C, strain LGE1, active compounds read low 0.994 | S. cerevisiae deletion strains, locus YPL241C, strain CIN2, active compounds read low 1.01 | S. cerevisiae deletion strains, locus YPR119W, strain clb2, active compounds read low 1.01 | S. cerevisiae deletion strains, locus YPR141C, strain kar3, active compounds read low 0.995 | S. cerevisiae deletion strains, locus YPR163C, strain tif3, active compounds read low 1.01 | S. cerevisiae deletion strains, locus YPR167C, strain met16, active compounds read low 0.978 | S. cerevisiae deletion strains, strain wtn01, active compounds read low 0.977 | S. cerevisiae strains, strain wild type, active compounds read low 1
